Drawing on PubChem BioAssay (NCI), this text covers growth for 40 compounds.

Molecules are shown by their SMILES. Compounds without any hit were thinned out: in the full panel of roughly 83,000, 20% have a hit.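 Single-concentration screen, 48 h exposure, 96-well plates. Endpoint: percent growth. Below 10 = active.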 Values without a mark were called inactive. The source made the active and inactive calls.

The experiment has as its system SK-MEL-28 melanoma. The experiment can be described thus: NCI-60 one-dose screen, 48 h (100 = growth as untreated, 0 = no growth, -100 = all killed). To be noted: 10 µM unless noted. The protocol:
Growth inhibition of the SK-MEL-28 human tumor cell line is measured as a screen for anti-cancer activity. Cells are grown in 96 well plates and exposed to the test compound for 48 hours. Compounds are tested at a single concentration, which is 10^-5 M for most compounds. The reported endpoint is percent growth (GI% or GIPRCNT), where numbers from 0 - 100% represent growth inhibition, and numbers from -100% - 0 represent cell death. For example, a value of 40 represents 60% growth inhibition. A value of 0 means no net growth occurred over the course of the experiment. A value of -40 indicates 40% of cells at the beginning of the experiment died by the end of the experiment. A value of -100 means all cells are dead at the end of the experiment.
NCI-60 Human Tumor Cell Lines Screen was performed using the standard one-dose NCI protocol, which is described in more detail at https://dtp.cancer.gov/discovery_development/nci-60/default.htm.
Compounds with GIPRCNT values below 10 were considered active. Activity score was based on GIPRCNT using the following formula: […]
Score is 0 for GIPRCNT values of 100 or above, 50 for GIPRCNT values of 0, and 100 for GIPRCNT values of -100.
Consider `NC(=O)NCCO`, for which the growth was 113%. As for `CCN(CC)c1ccc2nc3ccc(N=Nc4ccc(N(C)C)cc4)cc3[n+](-c3ccccc3)c2c1`, the growth is -36.1% (active).

Regarding `COc1ccc(C2CC(c3ccccc3)=Nc3ccccc3S2)cc1` (stereo not given), the growth is 98.4%. As for `CCOC(=O)/C(O)=C(\C=N\C(=S)Nc1ccc(Cl)c(Cl)c1)C(=O)OCC`, the growth was 109%. The value for `Cc1cc(Cc2ccccc2)c(O)c(Cc2ccccc2)c1` was 106%; that for `CCOc1ccc(C(=O)O)cc1` was 105%. The value for `O=C(O)c1c[nH]c2ccccc2c1=O` was 102%; that for `O=C(NC(=S)N1CC=CCC1)c1ccccc1` was 115%.

For the compound `CC(=O)c1ccc(C)cc1`, the growth was 104%. With `CCOC(=O)C1(N)CCCCC1`, the growth was 165%. As to `CCCCCCCCCCCCCCCCOc1ccccc1NC(=O)CC(C)=O`, the growth is 103%. On to `COC(=O)C1(CC(C)=O)NC(=S)NC(=O)C1C#N` (stereo not given), for which the growth was 118%.

`CC(C)(N)CO[C@H]1C[C@H]2CC[C@@]1(C)C2(C)C`: the growth is 94.7%. The value for `O=S(Cc1ccccc1)/C(=C/NC(=S)Nc1ccccc1)c1ccccc1` (stereo not given) was 106%; that for `CCC12OC(COc3ccccc3)CN1CCN2c1ccccc1` (stereo not given) was 103% [100 µM]. On to `CC(C)N(CCCC#N)C(C)C`, for which the growth is 95.3%.

Consider `O=S1(=O)c2ccccc2Oc2ccccc21`, for which the growth was 99.4%. As to `Nc1nnc2cc(F)ccc2n1`, the growth was 108%. The value for `CCCCCC(=O)OCCC1CCCCC1` was 105%; that for `Cn1c2ccccc2c2nnc(NCCCCO)nc21` was 109%; that for `Nc1c(O)c(S(=O)(=O)O)c(O)c2c1C(=O)c1ccccc1C2=O` was 42.5%.

Take `CCCCOC(=O)c1ccccc1O`: the growth was 113%. The value for `O=C(O)C1CSC(c2ccccc2)N1` (stereo not given) was 99.6%; that for `CCOC(=O)c1ccc(C(C)(C)C)cc1` was 109%; that for `CC12CCC3c4ccc(O)cc4CCC3C1CCC2=O` (stereo not given) was 106%. `Oc1ccc(N=Cc2ccc(OCc3ccccc3)cc2)cc1`: the growth is 106%. Turning to `Cc1[nH]nc(C(N)=O)c1[N+](=O)[O-]`, the growth is 93.2%. `C=C(OC(C)=O)c1ccccc1`: the growth was 118%. With `Cn1c(=O)c2[nH]c(CCCCC(=O)O)nc2n(C)c1=O`, the growth was 118%. The value for `CSc1cnc2ccccc2n1` was 110%; that for `Oc1ccc2ccccc2c1CN1CCOCC1` was 107%; that for `NCCCN1CCCC1=O` was 111%. The value for `COc1cc(C(=O)NC(=S)NCc2ccncc2)cc(OC)c1OC` was 102%; that for `COc1ccc(NNS(=O)(=O)O)cc1` was 107%; that for `COc1ccc2c(ccc[n+]2C)c1` was 111%. The value for `N#CC1(O)CCCCC1` was 109%; that for `CCCCN(C(=O)CC)c1ccccc1` was 104%; that for `CC(=O)OCC1CCC(COC(C)=O)CC1` (stereo not given) was 102%.

As to `O=S(=O)(O)c1cccnc1`, the growth is 114%. The value for `CC(O)C(F)(F)C(F)(F)C(F)(F)F` (stereo not given) was 108%.
